Shown is part of a subset that was picked to be rich in hits.
N-glyco inh – increase of ERlucT glycosylation luciferase signal, primary screen, N-linked glycosylation inhibitor project, D54 ERlucT cells, luminescence, set 2; reporter increase, % at 12.5 µM; AID 588692, 2011; 360,000 tested, 0.23% active; D54 ERlucT glycosylation luciferase reporter, 24 h; percent of 100 nM tunicamycin response;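 active = mean luciferase reporter signal, scaled so untreated is 0 and the glycosylation-blocking control 100, at or above a set limit in every replicate; inconclusive = mean reaches the limit but not every replicate does; inactive = mean below the limit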;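 also: luciferase carries N-glycosylation sites so blocking glycosylation raises the light; 0% = median of neutral control wells and 100% = median of 100 nM tunicamycin wells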
DENV2 CPE – inhibitors of DENV2 cytopathic effect, primary screen, cell-based, plate reader, single concentration; 350,000 tested, 1.7% active; CPE inhibition, % at 9.99 µM; DENV2-infected cells, cytopathic effect rescue; in the data active = CPE inhibition above about 20%, passing the limit was not always enough; inconclusive = no clear call, values can overlap the other calls; tested in BHK-21 cells;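 also: 0% = median of neutral control wells and 100% = median of positive control wells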
PglD DTNB – C. jejuni PglD acetyltransferase inhibitors, primary screen, biochemical, DTNB colorimetric, single point; inhibition, % at 12.5 µM; purified PglD enzyme, DTNB colorimetric CoA detection; UDP-N-acetylbacillosamine N-acetyltransferase PglD (Campylobacter jejuni); AID 602405, 2012; 360,000 tested, 0.098% active; in the data active = inhibition above about 16%, passing the limit was not always enough; inconclusive = no clear call, values can overlap the other calls
Rtt109 Vps75 – inhibitors of C. albicans Rtt109/Vps75 HAT, primary screen, biochemical, ThioGlo CoA-SH fluorescence, plate reader | Histone acetyltransferase RTT109 (Candida albicans (strain SC5314 / ATCC MYA-2876)), … | purified Rtt109/Vps75, 4 h | inhibition, % at 34.9 µM | 330,000 tested, 0.16% active | AID 540336, 2011;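 active = inhibition of at least 50% in every replicate; inconclusive = best replicate reaches 50% inhibition but some replicates fall short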
Target sequence (Q5AAJ8 whole entry, looked up): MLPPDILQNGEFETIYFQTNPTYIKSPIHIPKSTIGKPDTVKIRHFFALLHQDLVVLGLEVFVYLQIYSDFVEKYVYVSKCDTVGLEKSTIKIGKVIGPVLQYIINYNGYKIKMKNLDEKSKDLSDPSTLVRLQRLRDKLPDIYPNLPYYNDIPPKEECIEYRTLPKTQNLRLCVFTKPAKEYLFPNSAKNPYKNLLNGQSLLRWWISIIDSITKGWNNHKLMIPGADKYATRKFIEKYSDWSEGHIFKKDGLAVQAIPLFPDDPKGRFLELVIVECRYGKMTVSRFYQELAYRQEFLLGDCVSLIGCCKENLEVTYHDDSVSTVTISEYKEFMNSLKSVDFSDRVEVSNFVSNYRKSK
* marks the source's active call; other numbers are inactive results; ? = inconclusive; nt = no result shown.

SMILES | N-glyco inh | DENV2 CPE | PglD DTNB | Rtt109 Vps75
COc1ccc2c3c(n(C)c2c1)[C@H](CO)N(C(C)=O)CC31CN(C(=O)C2CC2)C1 | nt | 66* | nt | nt
CCCNC(=O)N1CC2(C1)CN(C(=O)Nc1ccc(F)cc1)[C@H](CO)c1[nH]c3cc(OC)ccc3c12 | nt | 23* | nt | nt
O=C(Nc1ccccc1)N1CCCCN2[C@H](CO)[C@H](c3ccc(Br)cc3)[C@H]2C1 | nt | 32* | 2 | nt
C[C@H]1CN([C@@H](C)CO)C(=O)Cc2cc(NS(=O)(=O)c3ccccc3)ccc2O[C@@H]1CN(C)Cc1ccc(-c2ccccc2)cc1 | nt | 40* | 0 | nt
O=C1[C@H]2[C@@H](c3ccccc3)N[C@]3(CCCN(Cc4ccc(Br)cc4)C3=O)[C@H]2C(=O)N1Cc1ccccc1 | 3 | -2 | 0 | nt
O=S(=O)(Nc1nc(SCc2ccc(Cl)cc2)n[nH]1)c1ccc(F)cc1 | -2 | 29* | 6 | 16
C[C@H]1CN([C@@H](C)CO)C(=O)c2cc(NC(=O)CCC(F)(F)F)ccc2O[C@@H]1CN(C)S(C)(=O)=O | nt | 21* | -1 | nt
CNC[C@H]1Oc2c(NC(=O)C3CCCCC3)cccc2C(=O)N([C@H](C)CO)C[C@H]1C | nt | 2 | -1 | nt
C[C@H]1CCCCO[C@H](CN(C)C(=O)Nc2ccccc2)[C@@H](C)CN([C@@H](C)CO)C(=O)c2cc(NC(=O)Nc3ccc(C(F)(F)F)cc3)ccc2O1 | nt | 60* | nt | nt
COc1ccc([C@H]2CC(=O)C=C(c3cc(OC)ccc3OC)C2)cc1 | 13 | nt | -2 | 6
CCOc1cc(N2CCOCC2)c(OCC)cc1NC(=O)COC(=O)COc1cc(C)cc(C)c1 | 0 | 6 | 3 | -5
COc1cc(OC)cc(C(=O)Nc2nc(-c3ccccc3)c(-c3ccccc3)o2)c1 | -3 | 9 | nt | nt
O=C(CCN1CCOCC1)N/N=C/c1cc([N+](=O)[O-])ccc1OC(F)F | 0 | 22* | 4 | -2
C/C=C/c1ccc([C@H]2[C@@H](CO)N(CC3CCCC3)C23CN(S(=O)(=O)CC)C3)cc1 | nt | 23* | nt | nt
C[C@@H]1CCCCO[C@@H](CN(C)CC2CCCCC2)[C@H](C)CN([C@@H](C)CO)C(=O)c2cc(NC(=O)Nc3ccc4c(c3)OCO4)ccc2O1 | nt | -5 | 4 | nt
COCC(=O)Nc1ccc2c(c1)OC[C@@H](C)N(C(=O)Cc1cccnc1)C[C@H](C)[C@@H](OC)CN(C)C2=O | nt | 49* | -3 | nt
COC(=O)c1ccc(C)c(NS(=O)(=O)c2ccc3c(c2)OCCO3)c1 | 31* | nt | 5 | 22
O=C(NN1C(=O)/C(=C/C=C/c2ccco2)SC1=S)c1ccccc1O | -1 | 7 | 1 | 70*
C[C@@H](CN1C2=NC[C@H](Cc3ccc(O)cc3)N2C[C@H]1Cc1ccc(O)cc1)NC(=O)CCC1CCCCC1 | 0 | -13 | 5 | ?
C[C@H](O)C#Cc1ccc2c(c1)O[C@H](CN(C)C(=O)CN(C)C)[C@@H](C)CN([C@H](C)CO)S2(=O)=O | nt | 24* | 23 | nt
CCCNC(=O)N1CC2(CCN(CC3CCCC3)CC2)c2c([nH]c3cc(OC)ccc23)[C@H]1CO | nt | 0 | nt | nt
COc1ccc2c3c(n(C)c2c1)[C@@H](CO)N(S(C)(=O)=O)CC31CCN(CC2CCCCC2)CC1 | nt | 9 | nt | nt
C[C@@H]1CN([C@H](C)CO)C(=O)c2cc(NC(=O)NC3CCCCC3)ccc2O[C@@H]1CN(C)C(=O)Nc1ccc(F)cc1 | nt | 40* | -1 | nt
CCCCNc1c(-c2ccc(-c3ccc(C(C)=O)cc3)c(OC)c2)nc2cc(C)ccn12 | -6 | 61* | -2 | 3
COCc1cn(CC[C@@H]2CC[C@@H](NC(=O)CCN3CCCCC3)[C@@H](CO)O2)nn1 | nt | -4 | -2 | nt
SMILES | N-glyco inh | DENV2 CPE | PglD DTNB | Rtt109 Vps75
COc1ccc(S(=O)(=O)N(C)C[C@@H]2OCCCC[C@H](C)Oc3ccc(NS(=O)(=O)c4ccc(F)cc4)cc3C(=O)N([C@@H](C)CO)C[C@@H]2C)cc1 | nt | ? | 1 | nt
COc1cc2nc(NC(=O)c3ccccc3)sc(=O)c2cc1OC | 41* | -5 | -5 | -12
C[C@@H]1CN([C@@H](C)CO)C(=O)Cc2cc(NC(=O)Nc3ccccc3)ccc2O[C@H]1CN(C)S(=O)(=O)c1cccs1 | nt | 25* | -3 | nt
C#CCN1C=C(C(=O)OCC)C(C)NS1(=O)=O (stereo not drawn) | -1 | -4 | 4 | 8
C[C@@H]1CCCCO[C@@H](CN(C)S(=O)(=O)c2cn(C)cn2)[C@@H](C)CN([C@H](C)CO)C(=O)c2cc(NS(=O)(=O)c3cccs3)ccc2O1 | nt | 30* | 0 | nt
CCCNC(=O)N1[C@H](CNC(=O)c2ccc(F)cc2)[C@H](c2ccccc2)[C@@H]1CO | nt | 13 | 2 | nt
C[C@H](CO)N1C[C@H](C)[C@@H](CN(C)Cc2ccc(C(F)(F)F)cc2)Oc2ccc(NC(=O)CCCN(C)C)cc2C1=O | nt | 1 | -1 | nt
O=C(C[C@H]1C[C@@H]2c3cc(NS(=O)(=O)c4ccccc4)ccc3O[C@@H]2[C@@H](CO)O1)N1CCCCC1 | nt | -2 | 0 | nt
COc1ccc(NC(=O)C2CCCN2S(=O)(=O)c2ccc3c(c2)CCC(=O)N3)c(OC)c1 (stereo not drawn) | -1 | 37* | 0 | 14
COCC#Cc1ccc2c(c1)O[C@H](CN(C)Cc1ccccc1)[C@@H](C)CN([C@H](C)CO)S2(=O)=O | nt | 28* | 3 | nt
C[C@H]1CN([C@@H](C)CO)C(=O)c2cc(NC(=O)Nc3ccc(C(F)(F)F)cc3)ccc2O[C@@H]1CN(C)Cc1ccccc1 | nt | 17 | -4 | nt
O=C(C[C@H]1CC[C@H]2[C@@H](COC[C@@H](O)CN2Cc2ccccc2F)O1)N1CCc2ccccc2C1 | nt | -8 | 0 | nt
O=C(C[C@@H]1CC[C@@H](NC(=O)c2cccnc2)[C@@H](CO)O1)NCCN1CCCCC1 | nt | 5 | 1 | nt
O=C(CCN1CCCCC1)NCC[C@@H]1CC[C@@H](NC(=O)C2CC2)[C@H](CO)O1 | nt | -3 | 4 | nt
Cc1ccc(S(=O)(=O)N(C)C)cc1NC(=O)c1cc(S(=O)(=O)N2CCCCC2)ccc1N1CCOCC1 | -1 | 23* | 3 | -2
Cc1ccc(C(=O)O/N=C(\N)c2ccccn2)cc1 | -19 | 29* | -9 | 5
COCCCN1C(=O)C(CC(=O)NC(c2ccccc2)c2ccccc2)CC(C(=O)N(C(C)C)C(C)C)=C1C (stereo not drawn) | 2 | 57* | 4 | nt
CCCN1C[C@@H](C)[C@@H](OC)CN(C)C(=O)c2cc(NC(=O)C3CCC3)ccc2OC[C@@H]1C | nt | nt | -1 | nt
COc1ccccc1NC(=O)N1C[C@@H]2[C@H](c3ccccc31)[C@H](CO)N2Cc1ccccc1F | nt | 2 | 1 | nt
CCCNC(=O)N1C[C@H](C)[C@H](OC)CN(C)C(=O)c2cc(NS(=O)(=O)CC(F)(F)F)ccc2OC[C@@H]1C | nt | 1 | -1 | nt
O=C(c1ccccn1)N1C[C@H]2[C@@H](c3ccccc31)[C@H](CO)N2C(=O)C1CCCCC1 | nt | nt | 0 | nt
O=C(NC1CC1)c1cccc(NC(=O)C2CCCCC2)c1 | 1 | -3 | -1 | -7
O=C(C[C@H]1CC[C@@H]2NC[C@H](O)COC[C@H]2O1)NCCN1CCCC1 | nt | -6 | nt | nt

Assay outcomes as filed in PubChem.
